1 compound from PubChem BioAssay AID687010 (National Center for Advancing Translational Sciences (NCATS), 2013) can be followed below.

Active and inactive are the calls of the source.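 The calls were made as follows: active = a significant rise in survival of treated spinal muscular atrophy model mice compared with vehicle-treated controls; inactive = no significant rise in survival.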

This assay can be described thus: Extended Characterization of SMN2 Inhibitors: Survival Studies. Particulars: SMNdelta7 SMA mice, 50 mg/kg i.p. twice daily. An excerpt:
Spinal muscular atrophy (SMA) is caused by insufficient levels of the survival motor neuron protein SMN. The SMN locus on chromosome 5q13 contains two inverted copies of SMN called SMN1 and SMN2 which are 99% identical at the amino acid level. SMN1 is a fully functional protein and SMN2 skips exon 7 90% of the time. Skipping of exon 7 produces non-functional protein product. 10% of the SMN2 protein includes exon 7 and is fully functional. In the SMA disease state, mutations in the SMN1 locus are the cause of the disease state. Because only 10% of SMN2 is of the fully functional form, it is not sufficient to overcome the deficiency produced by the loss of the SMN1 product. A therapy that either increase the amount of SMN2 product made or to increase the inclusion of exon 7 has been proposed for the treatment of SMA. We have previously filed a probe report and have now done further SAR and further characterized the resulting compounds in mice studies. […]
Studies were approved by the National Institute of Neurological […] and Stroke Animal Care Committee and performed in accordance with the National Institutes of Health Guide for the Care and Use of Laboratory Animals. […] For survival studies, litters were maintained and kept with the mother until P21, after which if any SMA pups survived they were weaned and continued to be monitored.
Turning to `O=C(O)C1CCN(c2ncc(-c3ccc4c(c3)OCCCO4)s2)CC1`, the outcome was “active; yes”.
